Assay outcomes (PubChem BioAssay)
MEX-5 binding: MEX-5 zinc finger RNA-binding disruptors – biochemical, C. elegans, fluorescence polarization, MLPCN library, primary screen; Zinc finger protein mex-5 (Caenorhabditis elegans), Q9XUB2; MEX-5/FITC-TCR2 RNA binding; active compounds read low; activity score (negative = inhibition of binding), % at 10 µM; 300,000 compounds, 0.38% hits; AID 1832, 2009;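 active = inhibition past about -25% in most replicates, and total fluorescence under double the plate's negative control median, limit read from the data; inconclusive = replicates evenly split on the limit, or fluorescence at least double controls; inactive = too little inhibition in most replicates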;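 also: 0% = DMSO and -100% = 5 µM competing unlabeled TCR2 RNA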
GLD-1 RNA inh: GLD-1/TGE RNA complex disruptors, primary screen, biochemical, fluorescence polarization; Female germline-specific tumor suppressor gld-1 (Caenorhabditis elegans), Q17339; purified GLD-1 + fluorescein TGE RNA; inhibition, % at 5.96 µM; 320,000 compounds, 0.44% hits; AID 2280, 2010;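 active = percent inhibition above a per-plate cutoff, the plate mean of test compounds plus 3 SD, cut at about 30% in these data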;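 also: 0% = DMSO wells with GLD-1 and probe and 100% = wells lacking GLD-1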
eLon inh: inhibitors of E. coli Lon protease, primary screen, biochemical, fluorescence polarization | AID 602123, 2011 | P0A9M0 | purified E. coli Lon protease | 360,000 compounds, 0.42% hits | inhibition, % at 7.94 µM; in the data active = inhibition above about 13%, passing the limit was not always enough;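 also: 0% = enzyme with probe and DMSO and 100% = no enzyme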
Bcl-xL primary: inhibitors of human Bcl-xL, primary screen, biochemical, fluorescence polarization, HTS; GST-Bcl-xL / FITC-Bim BH3 peptide fluorescence polarization; inhibition, % at 10.9 µM; 320,000 compounds, 0.7% hits; AID 2129, 2009;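 active = inhibition above the mean of all tested compounds plus 3 SD, cutoff set per campaign, cut at about 30% in these data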;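 also: 0% = DMSO wells and 100% = unlabeled Bim-BH3 peptide competitor; inhibitors lower millipolarization by displacing the labeled peptide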
Target sequence (Q07817 whole entry, looked up): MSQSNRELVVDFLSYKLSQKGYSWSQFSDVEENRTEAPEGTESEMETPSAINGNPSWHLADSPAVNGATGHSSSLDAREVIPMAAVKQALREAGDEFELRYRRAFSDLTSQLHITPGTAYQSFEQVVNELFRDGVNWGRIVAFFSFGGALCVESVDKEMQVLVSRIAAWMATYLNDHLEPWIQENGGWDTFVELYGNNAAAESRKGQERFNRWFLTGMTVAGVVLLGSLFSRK
EBV gp42 inh: Epstein-Barr virus gp42 inhibitors, primary screen, biochemical, uHTS, fluorescence polarization. Glycoprotein 42 (Epstein-Barr virus (strain AG876)), Q1HVG2. Fluorescence polarization binding assay, mP read-out. inhibition, % (tested at 21.74 µM). 220,000 compounds, 0.42% hits; in the data active = inhibition above about 50%
Target sequence (Q1HVG2 whole entry, looked up): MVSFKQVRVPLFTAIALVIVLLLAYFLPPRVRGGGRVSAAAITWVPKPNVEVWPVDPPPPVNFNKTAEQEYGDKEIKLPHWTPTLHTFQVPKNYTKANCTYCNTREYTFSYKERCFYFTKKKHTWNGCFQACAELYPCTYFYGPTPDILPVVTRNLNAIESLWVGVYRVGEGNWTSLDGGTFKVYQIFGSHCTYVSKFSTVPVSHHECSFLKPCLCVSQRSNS
* marks the source's active call; other numbers are inactive results. In the library only some 1.3% were active in any assay of this set; here they are far more common.

Cc1ccc(NC(=O)CN(C)C(=O)Cc2c[nH]c3ccccc23)cc1 was read as GLD-1 RNA inh 7 and eLon inh -7.
Screening CC1(OC(=O)c2cnc3ccccc3n2)C(=O)C=C2C=C(c3ccc(C#N)cc3)OC=C2C1=O (configuration not stated) returned MEX-5 binding -8, GLD-1 RNA inh 47* and Bcl-xL primary 25.
Screening Nc1ccc(S(=O)(=O)NNC(=O)C(=O)NNc2ccccn2)cc1 returned MEX-5 binding -30*, GLD-1 RNA inh 5, eLon inh 7, Bcl-xL primary -2 and EBV gp42 inh -2.
For Cc1[nH]c2ccccc2c1/C=N/NC(=S)NC(C)C the results were MEX-5 binding -26*, GLD-1 RNA inh -16, eLon inh -32, Bcl-xL primary -3 and EBV gp42 inh 2.
C(=N\N1CCOCC1)/c1cn(-c2ccccc2)nc1-c1ccccc1 was read as MEX-5 binding -1, GLD-1 RNA inh 13, eLon inh -11, Bcl-xL primary 4 and EBV gp42 inh -25.
`Cc1ccc([N+](=O)[O-])cc1N=Nc1c(-c2ccc([N+](=O)[O-])cc2)[nH]n(C(N)=S)c1=O` gave MEX-5 binding 1, eLon inh -2 and EBV gp42 inh 107*.
O=C(N/N=C/c1ccc(F)cc1)c1cc(-c2ccco2)nc2ccccc12 was read as MEX-5 binding -8, GLD-1 RNA inh 6, eLon inh -3, Bcl-xL primary 11 and EBV gp42 inh 83*.
O=c1c(O)cccc2cc(O)c(O)c(O)c12 was read as MEX-5 binding -37*, GLD-1 RNA inh 22, eLon inh 15, Bcl-xL primary 86* and EBV gp42 inh 82*.
Screening O=c1[nH]n(-c2ncnc3c2cnn3-c2ccccc2)c(=O)c2ccccc12 returned MEX-5 binding -39*, GLD-1 RNA inh 6, eLon inh 3, Bcl-xL primary 8 and EBV gp42 inh -8.
`CN(Cc1ccccc1)C(=O)CCn1c(=O)c2cccn2c2cccnc21` gave MEX-5 binding -1, GLD-1 RNA inh -4, eLon inh 3 and Bcl-xL primary 1.
`Cc1ccc(CCNC(=O)C2CCCN(S(=O)(=O)c3c(C)noc3/C=C/N(C)C)C2)cc1` (configuration not stated) gave GLD-1 RNA inh -42, eLon inh -48, Bcl-xL primary -23 and EBV gp42 inh 3.
For C=C(CCC(=O)c1ccccc1)C(=O)c1ccccc1 the results were MEX-5 binding 0, GLD-1 RNA inh 14, eLon inh 1, Bcl-xL primary 85* and EBV gp42 inh 4.
`CCOC(=O)c1c(-c2ccccc2)c(C(C)=O)c(=O)n(C)c1C` gave MEX-5 binding 2, GLD-1 RNA inh 6, eLon inh -1, Bcl-xL primary 1 and EBV gp42 inh -4.
`Cc1cc(C(=O)CSc2nncn2C)c(C)n1-c1ccccc1` gave MEX-5 binding -2, GLD-1 RNA inh -5, eLon inh -2, Bcl-xL primary 2 and EBV gp42 inh 3.
Screening NC(=O)CSc1ccc(S(=O)(=O)N2CCOCC2)cn1 returned GLD-1 RNA inh 20, eLon inh 13 and Bcl-xL primary 38*.
For NC(COCc1ccccc1)c1csc(NC(=O)Nc2cccc(Cl)c2)n1 (configuration not stated) the results were eLon inh 4.
`COc1ccc(CN2CCC(n3nccc3NC(=O)c3cccc(F)c3)CC2)cc1O` gave MEX-5 binding -3, GLD-1 RNA inh 1, eLon inh -1 and Bcl-xL primary 2.
`COc1ccc(C=C2SC(=O)NC2=O)cc1OC` gave eLon inh 3.
COc1ccccc1N1CCN(S(=O)(=O)CCNC(=O)C2CC(=O)N(c3ccccc3)C2)CC1 (configuration not stated) was read as MEX-5 binding 0, GLD-1 RNA inh -5, eLon inh 3 and Bcl-xL primary 5.
Screening CC(C)(C)c1ccc(S(=O)(=O)NC(=O)C2(C)CCN2C(=O)C2CC2)cc1 (configuration not stated) returned eLon inh 9.
`O=C(Cc1ccccc1)NCC(=O)N1CCC1` gave MEX-5 binding -3, GLD-1 RNA inh -1, eLon inh -16 and Bcl-xL primary -3.
For COC(=O)COc1ccc(C2Nc3c(Cl)ccc(C(=O)O)c3C3C=CCC32)cc1 (configuration not stated) the results were MEX-5 binding -24, GLD-1 RNA inh 16, eLon inh 3, Bcl-xL primary 43* and EBV gp42 inh -9.
Screening O=C1NCCCC2c3c(cc(Br)c(O)c3Br)OC12N1CCOCC1 (configuration not stated) returned MEX-5 binding -2, GLD-1 RNA inh -1, eLon inh 9, Bcl-xL primary 4 and EBV gp42 inh -19.
For COc1cc(CNC23CC4CC(CC(C4)C2)C3)ccc1OCc1ccccc1 the results were MEX-5 binding 0, GLD-1 RNA inh 6, eLon inh -4, Bcl-xL primary -2 and EBV gp42 inh -2.
`Cc1cccc(C)c1OCC(O)Cn1ccnc1C` (configuration not stated) gave MEX-5 binding 0, GLD-1 RNA inh -4, eLon inh 8, Bcl-xL primary -2 and EBV gp42 inh 84*.
For Cc1ccccc1-c1nnc(CN2CCC(C)CC2)o1 the results were MEX-5 binding 0, GLD-1 RNA inh 37*, eLon inh 1 and Bcl-xL primary 0.
`COc1ccc(CNCCCC(=O)Nc2c(Cl)ccc(C)c2Cl)cc1OC` gave MEX-5 binding -1, GLD-1 RNA inh -1, eLon inh -1 and Bcl-xL primary -3.
For COc1cc(OC)cc(C(=O)NCCCCCCNC(=O)c2cc(OC)cc(OC)c2)c1 the results were GLD-1 RNA inh 24, eLon inh 5 and Bcl-xL primary 44*.
`Cc1ccc(S(=O)(=O)Nc2ccc(=O)n(Cc3ccc(Cl)c(Cl)c3)c2)cc1` gave MEX-5 binding 1, GLD-1 RNA inh -3, eLon inh -7, Bcl-xL primary 1 and EBV gp42 inh -6.
COc1ccc(-n2nc3c(c2NC(=O)COc2ccccc2OC)CS(=O)(=O)C3)cc1 was read as eLon inh -9.
`Cn1c(=O)c2[nH]c(CN(Cc3ccccc3)Cc3ccccc3)nc2n(C)c1=O` gave MEX-5 binding 1, GLD-1 RNA inh 34*, eLon inh 7, Bcl-xL primary -4 and EBV gp42 inh 8.
CCN1/C(=C/c2ccc3cc(C)ccc3[n+]2CC)Sc2ccccc21 was read as MEX-5 binding inconclusive, GLD-1 RNA inh 57*, eLon inh -178, Bcl-xL primary -40 and EBV gp42 inh -162.
For Cc1c(N=C2N=C(NC(=O)c3ccc(F)cc3)c3ccccc32)c(=O)n(-c2ccccc2)n1C the results were MEX-5 binding -9, GLD-1 RNA inh -8, eLon inh 0, Bcl-xL primary -11 and EBV gp42 inh 116*.
O=C(N=Nc1c(O)[nH]c2ccccc12)c1cc(-c2ccc(F)cc2)n[nH]1 was read as MEX-5 binding 0, GLD-1 RNA inh 10, eLon inh 10, Bcl-xL primary 6 and EBV gp42 inh 61*.
